Bioassay records as filed in PubChem.
SW480 rerep = induces DNA re-replication in SW480 colon adenocarcinoma cells; SW480 DNA re-replication, Hoechst DNA content imaging, 48 h; Potency, µM (highest dose often 46.1 µM), for the others: at the top dose re-replication activation, hits mostly activators; 1.8% of 340,000 active; AID 624297; note: potency is the fitted concentration of half-maximal effect; % of control where 0% means no effect; nearly all actives have a fitted effect of over 55% in size
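Hoechst fluorescence of nuclei (405 nm excitation, 500-530 nm emission) measured by plate-scanning imager after 48 hr compound exposure at 37 C; re-replication scored as increased number of nuclei with elevated intensity.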
Vif-APOBEC3G blk = blocks the Vif interaction with human APOBEC3G. Potency, µM (titrated, usually from 46.1 µM), for the others: at the top dose activity, negative = active, hits mostly inhibitors. 0.076% of 410,000 active. AID 602310. HeLa A3G-eYFP + Vif (tagged APOBEC3G with the HIV-1 protein that degrades it), YFP fluorescence, overnight. Q9HC16; note: potency is the fitted concentration of half-maximal effect; % is set by controls: 0 for no effect and ±100 for the full control effect; nearly all actives have a fitted effect of over 60% in size
Target sequence (Q9HC16 whole entry, looked up): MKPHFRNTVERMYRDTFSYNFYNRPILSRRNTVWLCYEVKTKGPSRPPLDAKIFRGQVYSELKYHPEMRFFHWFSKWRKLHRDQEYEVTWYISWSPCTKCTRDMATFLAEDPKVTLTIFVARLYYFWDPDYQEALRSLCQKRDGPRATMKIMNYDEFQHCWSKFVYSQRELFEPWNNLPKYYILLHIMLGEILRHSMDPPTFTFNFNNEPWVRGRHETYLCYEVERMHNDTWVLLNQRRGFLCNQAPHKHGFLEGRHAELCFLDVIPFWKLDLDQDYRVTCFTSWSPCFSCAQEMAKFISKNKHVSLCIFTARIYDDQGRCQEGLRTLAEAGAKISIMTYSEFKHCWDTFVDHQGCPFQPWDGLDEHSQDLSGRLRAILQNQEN
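HeLa cells stably expressing Vif and C-terminally eYFP-tagged A3G, seeded overnight at 37 deg C, then exposed to compound by pintool overnight at 37 deg C. Rise in yellow fluorescence (Ex 488/Em 500-530, Acumen) marks blocked Vif-driven A3G degradation.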
Vif-A3F inh = inhibitors of Vif-A3F interaction. Potency, µM (series often up to 46.1 µM), for the others: at the highest dose activity, negative = active. AID 602313. HeLa A3F-eYFP + Vif (tagged APOBEC3F with the HIV-1 protein that degrades it), YFP fluorescence increase. 0.2% of 390,000 active; note: potency is the fitted concentration of half-maximal effect; % of control where 0% means no effect; nearly all actives have a fitted effect of over 65% in size
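HeLa cells stably expressing Vif plus C-terminally eYFP-tagged A3F were seeded, incubated overnight at 37 deg C, dosed with compound, incubated overnight again at 37 deg C. Yellow fluorescence (Ex 488/Em 500-530) reported blocked Vif-mediated A3F-eYFP degradation.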
IL1B secr inh = blocks inflammasome-driven IL-1 beta release; 4.7% of 360,000 active; THP-1 LPS/ATP IL-1B secretion, AlphaLISA, 16 h; stronger effect = lower value; activity change, % at 57.5 µM; in the data active = activity change below about -50%; inconclusive = mostly about -30% to -49%; note: % is set by controls: 0 for no effect and ±100 for the full control effect
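THP-1 cells pretreated 1 hr with compounds (up to 57.5 uM final), then stimulated with LPS (250 ng/mL final) plus ATP (1.25 mM final); secreted IL-1B measured by AlphaLISA after 16 hr, decreased signal indicating inhibition.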
MCF10A rerep = induces DNA re-replication in MCF 10a normal breast cells. MCF 10A DNA re-replication, Hoechst nuclear intensity, 48 h. Potency, µM (highest dose often 46.1 µM), for inactives: at the top dose activity, positive = re-replication, actives largely listed as activators. 2.9% of 350,000 active. AID 624296; note: potency is the fitted concentration of half-maximal effect; % of control where 0% means no effect; nearly all actives have a fitted effect of over 50% in size
Giardia kill = kills Giardia lamblia; Giardia lamblia trophozoite viability; 0.15% of 340,000 active; activity change, % at 7.66 µM, hits read low; in the data active = activity change below about -80%; inconclusive = between about -30% and that limit;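 note: parasites exposed to compound for two days anaerobically before the ATP read; % is set by controls: 0 for no effect and ±100 for the full control effect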
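Compounds were tested on trophozoites seeded at 100 cells/well and held 48 hrs at 37 deg C anaerobically. An ATP-based luminescent kit measured the remaining live cells.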
* hit, by the source's call; ? = inconclusive; . = no result given; ! = a repeat was not active. Hits are enriched below; roughly 6.9% of the tested compounds scored in any of these assays. Unless noted, calls come from the whole dose curve; as a rule, active = well fitted curve in the direction sought with a large enough effect; inconclusive = small, poorly fitted or top-dose-only effect, or another doubt; inactive = no such curve, though single readings can be large; an effect the other way counts as inactive or inconclusive.

SMILES	SW480 rerep	Vif-APOBEC3G blk	Vif-A3F inh	IL1B secr inh	MCF10A rerep	Giardia kill
CCc1ccc(NC(=O)CSc2ccc(-c3sc(-c4ccccc4)nc3C)nn2)cc1	.	-1%	7%	.	.	.
CCCCN(CC)Cc1ccc(CNS(=O)(=O)c2cc3c(cc2Cl)NC(=O)CO3)o1	.	0%	3%	.	.	.
COC(=O)[C@H](Cc1c[nH]c2ccccc12)NCc1cccc(B(O)O)c1	4.6µM*	-2%	0%	-66*	-8%	-2
Cc1cccc(/C=C(\c2nc3ccccc3[nH]2)S(=O)(=O)c2ccccc2)c1	?	-18%	-5%	-110*	5.8µM*	-27
CCOc1ccc(-c2nc(C#N)c(NCc3ccc4c(c3)OCO4)o2)cc1	22%	0%	-7%	-21	1%	23
O=c1oc2ccccc2c(N2CCCCC2)c1[N+](=O)[O-]	?	-5%	6%	-50*	-2%	-15
COc1ccc(CCNC(=O)Cn2nc(C)c3c(C)n(-c4ccc(C)cc4)nc3c2=O)c(OC)c1	.	4%	6%	.	.	.
CCCc1ccc(OC(=O)c2sc3ncn(Cc4cccc(F)c4)c(=O)c3c2C)cc1	.	2%	2%	.	.	.
CNCC(=O)c1c[nH]c2ccccc12	.	1%	.	.	.	.
O=c1c2ccccc2sn1-c1ccccc1	12µM*	-11%	-13%	-101*	9.2µM*	-3
O=C(COc1ccccc1)Nc1ccccc1N1CCCCC1	1%	2%	-10%	21	?	4
Cc1cc(C)cc(NC(=O)Cn2nnc(C(=O)Nc3cc(C)cc(C)c3)c2N)c1	.	-12%	?	.	.	.
CCc1ccc2n(-c3ccc(OC)cc3)c([S-])c(C(=O)Nc3cc(C)cc(C)c3)[n+]2c1	24%	-7%	2%	-4	?	14
Cc1ccc(CNC(=O)Cn2c(=O)n(-c3ccc(C)cc3)c(=O)c3c2c2cc(C)ccc2n3C)cc1	.	-4%	-6%	.	.	.
O=C(NCCc1ccccc1)c1ccc2nc(-c3ccco3)c(-c3ccco3)nc2c1	?	-9%	-2%	?	21µM*	7
COc1cccc(CN2CCC(N(CCc3ccccc3)Cc3ccccc3)CC2)c1OC	?	-8%	-5%	-62*	?	-5
CC[n+]1c(/C=C/c2ccc(OC(C)=O)c(OC)c2)ccc2ccccc21	37%	2%	-11%	-85*	-11%	7
CCN(CC)S(=O)(=O)c1cc(NC(=O)CSc2nc3c(cc2C#N)C(=O)CC(C)(C)C3)ccc1C	?	-3%	-1%	-57*	?	-4
COc1ccccc1-n1cnc2cc(NCc3ccco3)ccc21	1.5µM*	?	-7%	-4	2.1µM*	2
COc1ccc(N(C(=O)c2snc(C(N)=O)c2N)C(C(=O)NCc2ccccc2)c2ccc(O)cc2)cc1OC (centres undefined)	-3%	-1%	-17%	28	17%	3
COC(=O)c1ccc(NC(=O)CCc2c(C)nn(-c3ccc(N4CCOCC4)nn3)c2C)cc1	.	1%	1%	.	.	.
COc1ccc(C2c3ccc4ccccc4c3Oc3ncn(CCN4CCOCC4)c(=N)c32)cc1 (centres undefined)	23µM*	-5%	-6%	-79*	2%	-6
O=C(/C=C/c1ccccc1Cl)Nc1cccc(O)c1	2%	?	-1%	-13	-7%	-18
Cc1ccc(-c2nnc(SCC(=O)NC3CCCC3)nc2-c2ccc(C)cc2)cc1	.	2%	1%	.	.	.
Cc1ccc(Cc2nc3ccccc3n2C(CCc2ccccc2)c2nc3ccccc3[nH]2)cc1 (centres undefined)	.	.	.	-69*	.	.
SMILES	SW480 rerep	Vif-APOBEC3G blk	Vif-A3F inh	IL1B secr inh	MCF10A rerep	Giardia kill
C=CC[n+]1c(-c2ccc(Cl)cc2Cl)csc1Nc1c(C)n(C)n(-c2ccccc2)c1=O	?	-1%	5%	-80*	?	7
COc1ccc(/C=C2\SC(=S)N(CCC(=O)N(CCO)c3ccccc3)C2=O)cc1OC	4%	-8%	-7%	-12	10%	-9
O=S(=O)(c1ccc(Br)cc1)N1CCN(c2nc(-c3ccccc3)nc3ccccc23)CC1	.	0%	.	.	.	-14
O=C(CSc1ccc(F)cc1)Nc1cccc(S(=O)(=O)N2CCOCC2)c1	5%	-1%	7%	-52*	3%	8
CCCCN1C=C(C(=O)OC)C(c2ccccc2C(F)(F)F)C(C(=O)OC)=C1	9.2µM*	4%	-9%	4	2.9µM*	19
CN(C)CCCN(C(=O)c1ccc(C(=O)c2ccccc2)cc1)c1nc2cc3c(cc2s1)OCO3	?	-8%	-18%	-68*	?	17
COc1ccc2oc(=O)cc(CN3CCN(C(=O)c4ccccc4)CC3)c2c1	.	-8%	-24%	.	.	.
CC(C)(C)NCC(O)COc1ccc(NC(=O)NC2CCCCC2)cc1 (centres undefined)	4%	.	.	.	7%	.
Cc1cccc(C)c1NC(=O)CN	18µM*	2%	1%	0	-8%	2
COC(=O)C(Cc1c[nH]c2ccccc12)NC(=O)CNC(C)=O (centres undefined)	-5%	1%	0%	-2	5%	-17
CC1CCN(c2nc3c(c(=O)n(C)c(=O)n3C)n2Cc2ccccc2)CC1	?	0%	-2%	-62*	19%	-12
CCCCc1c(-c2ccccc2Br)ncn1CCc1ccccc1OC	.	.	.	-79*	.	.
NC1(C#Cc2ccc3oc(=O)c(-n4cc(-c5ccsc5)nn4)cc3c2)CCCCC1	19%	-1%	-2%	-99*	25%	?
Cc1c(C(=O)O)cccc1-c1ccc(/C=N/Nc2ccc(Br)cc2)o1	5%	-13%	-1%	5	18µM*	5
O=C(NCc1ccc(Cl)cc1)NC1COc2ccccc2C1 (centres undefined)	.	3%	8%	.	.	.
S=C(NCCC(c1ccccc1)c1ccccc1)Nc1ccc(Cl)cc1	0%	4%	-12%	-92*	18%	-12
CCc1nnc(NC(=O)CN2CCN(Cc3ccc(C)cc3)CC2)s1	?	-4%	4%	-1	0.92µM*	19
Cc1ccc(Cl)cc1N1CCN(C(=O)COc2ccc3c(c2)CCC3)CC1	20%	-3%	0%	-72*	13µM*	-5
O=C(C[n+]1cccc(I)c1)c1ccc(F)cc1	.	6%	.	.	.	.
CCc1ccc(CNC(=O)CSc2cc(=O)n(CC)c3ccccc23)cc1	.	?	-3%	.	.	.
CCc1ccccc1N=C1S/C(=C/c2ccccc2OCC(=O)N2CCOCC2)C(=O)N1C	2%	-9%	5%	-72*	?	12
